Measured values reported in PubChem BioAssay (Tox21).
Inconclusive results are not listed. Calls of active or inactive are those of the source. Unless noted, the call rests on the fitted dose curve; in most records, active means well fitted curve in the direction sought with a large enough effect in the repeat runs; inconclusive means weak or mixed curves; inactive means no such curve, though single readings can be large; an effect the other way counts as inactive or inconclusive.

Experiments:
[1] = qHTS assay to identify small molecule antagonists of the estrogen receptor alpha (ER-alpha) signaling pathway using the BG1 cell line in the presence of 0.1 nM 17-beta-estradiol - cell viability counter screen (AID 1259241); further: nearly all actives have a fitted effect of over 40% in size
In short: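 Estradiol-stimulated (0.1 nM) VM7Luc4E2 cells exposed to compounds 22 hr; viability measured by fluorescence of cleaved CellTiter-Fluor substrate after 30 min.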

[2] = qHTS assay to identify small molecule antagonists of the androgen receptor (AR) signaling pathway using the MDA cell line in the presence of 0.5 nM R1881 - cell viability counter screen (AID 1259242); further: nearly all actives have a fitted effect of over 45% in size
In short: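 MDA-kb2 cells (MMTV-luciferase, AR/GR responsive) were treated with compounds plus 0.5 nM R1881 (final) for 16 hr at 37C, 0% CO2. Viability was then read in the same wells as live-cell protease fluorescence (CellTiter-Fluor, 30 min).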

[3] = target: Androgen receptor (Homo sapiens) (UniProt P10275); assay: qHTS assay to identify small molecule antagonists of the androgen receptor (AR) signaling pathway using the MDA cell line in the presence of 0.5 nM R1881 (AID 1259243); further: nearly all actives have a fitted effect of over 50% in size; further: potency means the concentration at half of the fitted maximal effect
Chain of Androgen receptor (Homo sapiens) (P10275 whole entry, looked up): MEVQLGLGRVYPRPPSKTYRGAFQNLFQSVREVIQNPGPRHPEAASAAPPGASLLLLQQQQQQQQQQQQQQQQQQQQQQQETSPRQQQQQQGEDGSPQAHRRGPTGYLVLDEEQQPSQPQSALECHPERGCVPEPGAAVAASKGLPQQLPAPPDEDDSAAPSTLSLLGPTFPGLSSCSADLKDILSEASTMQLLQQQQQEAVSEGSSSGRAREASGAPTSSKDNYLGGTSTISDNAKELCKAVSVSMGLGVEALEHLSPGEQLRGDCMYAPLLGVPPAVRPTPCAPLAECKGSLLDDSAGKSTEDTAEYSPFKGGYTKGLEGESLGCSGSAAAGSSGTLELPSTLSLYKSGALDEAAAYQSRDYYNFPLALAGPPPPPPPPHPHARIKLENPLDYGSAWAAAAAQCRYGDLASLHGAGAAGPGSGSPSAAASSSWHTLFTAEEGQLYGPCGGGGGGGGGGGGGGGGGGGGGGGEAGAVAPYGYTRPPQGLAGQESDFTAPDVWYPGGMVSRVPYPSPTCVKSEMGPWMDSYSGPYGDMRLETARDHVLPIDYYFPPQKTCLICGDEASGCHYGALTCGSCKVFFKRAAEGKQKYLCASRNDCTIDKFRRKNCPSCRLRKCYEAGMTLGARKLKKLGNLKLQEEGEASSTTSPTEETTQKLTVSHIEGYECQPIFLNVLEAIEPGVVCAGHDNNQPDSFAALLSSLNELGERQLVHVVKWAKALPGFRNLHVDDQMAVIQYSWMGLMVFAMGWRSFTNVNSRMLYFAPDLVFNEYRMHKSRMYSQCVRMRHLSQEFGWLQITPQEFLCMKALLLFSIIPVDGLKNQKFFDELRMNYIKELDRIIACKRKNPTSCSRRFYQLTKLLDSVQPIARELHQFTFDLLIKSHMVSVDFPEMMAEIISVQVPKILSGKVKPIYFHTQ
In short: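 MDA-kb2 cells (MMTV-luciferase, responsive to AR and GR) at 3,000/well, rested 5 h at 37C, 0% CO2, then given compounds plus 0.5 nM R1881 (final) for 16 hr. Luciferase read with ONE-Glo after 30 min at room temperature.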

[4] = qHTS assay to identify small molecule HDAC inhibitors (AID 1259364); further: nearly all actives have a fitted effect of over 45% in size; further: potency means the concentration at half of the fitted maximal effect
In short: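 Wild-type HCT-116 cells, plated overnight at 37 C, exposed to compounds 2 hr at 37 C; luminogenic HDAC-Glo substrate then added 30 min at room temperature. Luminescence reports relative endogenous class I/II HDAC activity.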

[5] = qHTS assay to identify small molecule HDAC inhibitors - cell viability counter screen (AID 1259365); further: series mostly up to about 92 µM; nearly all actives have a fitted effect of over 50% in size
In short: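 After overnight seeding at 1,500 cells per well, wild-type HCT-116 cultures took up compounds in DMSO for 2hr at 37 C. Viable cell content came from luminescence with CellTiter-Glo.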

[6] = qHTS assay to identify small molecule agonists of the sonic hedgehog signaling (Shh) pathway - cell viability counter screen (AID 1259366); further: nearly all actives have a fitted effect of over 50% in size
In short: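 Same-well cytotoxicity read. Gli1-Luc reporter 3T3 cells; compounds 24hr, 37C/5% CO2; CellTiter-Fluor fluorescence.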

[7] = qHTS assay to identify small molecule antagonists of the sonic hedgehog signaling (Shh) pathway - cell viability counter screen (AID 1259367); further: nearly all actives have a fitted effect of over 55% in size
In short: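 Cells: 3T3 Gli1-Luc, 2,000/well, 4 hr pre-incubation. Compounds in DMSO, then conditioned medium. Incubation 24 hr, 37C, 5% CO2. CellTiter-Fluor at 23 hr, 1 hr, fluorescence.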

[8] = qHTS assay to identify small molecule agonists of the sonic hedgehog signaling (Shh) pathway (AID 1259368; calls by dose curve;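 further: NIH/3T3-derived 3T3Gli1-Luc cells carrying a stable Gli1-driven firefly luciferase reporter; series mostly up to about 92 µM; nearly all actives have a fitted effect of over 15% in size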)
In short: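 NIH/3T3-derived 3T3Gli1-Luc cells with stably integrated Gli1-driven firefly luciferase, 2,000 cells/well, compounds added after 4 hr. Incubated 24 hr at 37C, 5% CO2; luminescence read after 30 min with luciferase reagent at room temperature.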

[9] = qHTS assay to identify small molecule antagonists of the sonic hedgehog signaling (Shh) pathway (AID 1259369; calls by dose curve; further: nearly all actives have a fitted effect of over 45% in size)
In short: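 NIH/3T3-derived Gli1-Luc reporter cells plated 4 h, dosed with compound, then stimulated with conditioned medium for 24 h at 37 C. Firefly luciferase luminescence read after 30 min with detection reagent at room temperature.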

[10] = target: Estrogen receptor beta (Homo sapiens) (UniProt Q92731); assay: qHTS assay to identify small molecule agonists of the estrogen receptor beta (ER-beta) signaling pathway (AID 1259377; active means well fitted activation curve with a large enough effect in the signal ratio in the repeat runs, not every such curve was filed as active; the % refers to the signal ratio)
Chain of Estrogen receptor beta (Homo sapiens) (Q92731 whole entry, looked up): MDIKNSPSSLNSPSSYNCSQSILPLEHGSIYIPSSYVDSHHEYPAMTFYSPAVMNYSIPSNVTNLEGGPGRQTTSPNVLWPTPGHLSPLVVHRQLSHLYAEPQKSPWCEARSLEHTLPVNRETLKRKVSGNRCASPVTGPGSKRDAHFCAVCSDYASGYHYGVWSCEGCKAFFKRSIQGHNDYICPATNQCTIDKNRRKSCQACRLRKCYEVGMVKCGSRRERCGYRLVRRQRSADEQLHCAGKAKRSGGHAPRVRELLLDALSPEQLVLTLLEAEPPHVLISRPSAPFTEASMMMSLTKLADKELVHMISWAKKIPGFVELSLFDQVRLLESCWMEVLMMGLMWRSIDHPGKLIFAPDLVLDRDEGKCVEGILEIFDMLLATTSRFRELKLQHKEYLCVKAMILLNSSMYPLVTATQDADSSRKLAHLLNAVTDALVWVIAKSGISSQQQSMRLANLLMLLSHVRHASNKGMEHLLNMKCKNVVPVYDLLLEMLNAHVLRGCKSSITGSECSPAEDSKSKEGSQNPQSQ
In short: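 Read-out: beta-lactamase FRET fluorescence. Cell line: ER-beta-UAS-bla HEK293T in 2% charcoal-stripped FBS. Exposure: 16 hr at 37C. Substrate step: 2 h at room temperature.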

[11] = target: Estrogen receptor beta (Homo sapiens) (UniProt Q92731); assay: qHTS assay to identify small molecule antagonists of the estrogen receptor beta (ER-beta) signaling pathway (AID 1259378; active means well fitted inhibition curve with a large enough effect in the signal ratio in the repeat runs, not every such curve was filed as active; the % refers to the signal ratio)
In short: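 Antagonist mode: compounds added to beta-lactamase reporter HEK293T ER-beta-UAS cells stimulated with E2 (1nM final), 16 hr at 37C. LiveBLAzer B/G FRET substrate, 2 hours room temperature, fluorescence read-out.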

[12] = qHTS assay to identify small molecule agonists of the androgen receptor (AR) signaling pathway in the presence of an antagonist - cell viability counter screen (AID 1259379);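 further: MDA-kb2 human breast cancer cells carrying an MMTV luciferase reporter; series mostly up to about 92 µM; nearly all actives have a fitted effect of over 25% in size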
In short: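 MDA-kb2 cells (MMTV-luciferase, AR/GR), 3,000/well, 5 h attachment, then 3.0 µM nilutamide (final) and compounds at 15 concentrations. Viability by CellTiter-Fluor fluorescence after 16 h at 37 °C, 0% CO2, in the reporter wells.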

[13] = qHTS assay to identify small molecule agonists of the estrogen receptor beta (ER-beta) signaling pathway - cell viability counter screen (AID 1259380); further: nearly all actives have a fitted effect of over 30% in size; further: potency means the concentration at half of the fitted maximal effect
In short: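 ER-beta-UAS-bla HEK293T cells in medium with 2% charcoal-stripped FBS, pre-incubated 6 hr, then treated 16 hr at 37C. Cytotoxicity read in the same wells by CellTiter-Glo luminescence after 30 min at room temperature.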

[14] = target: Androgen receptor (Homo sapiens) (UniProt P10275); assay: qHTS assay to identify small molecule agonists of the androgen receptor (AR) signaling pathway in the presence of an antagonist (AID 1259381; calls by dose curve; further: nearly all actives have a fitted effect of over 15% in size)
In short: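 MDA-kb2 cells carrying MMTV-luciferase (AR/GR responsive), 3,000 cells/well, co-treated with 3.0 uM nilutamide final. Compounds at 15 concentrations, 16 hr at 37C without CO2. Luciferase luminescence read after 30 min with ONE-Glo.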

[15] = qHTS assay to identify small molecule antagonists of the estrogen receptor beta (ER-beta) signaling pathway - cell viability counter screen (AID 1259382);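 further: HEK293T cells carrying ER-beta-UAS-bla reporter stimulated with estradiol; series mostly up to about 92 µM; nearly all actives have a fitted effect of over 55% in size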
In short: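 ER-beta-UAS-bla HEK293T cells in 2% charcoal-stripped FBS medium, treated with compound plus 1 nM 17-beta-estradiol for 16 h at 37C. Viability read by CellTiter-Glo luminescence after 30 min at room temperature in the same wells.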

[16] = qHTS assay to identify small molecule agonists or antagonists of the thyroid stimulating hormone receptor (TSHR) signaling pathway - wild type cell line counter screen (AID 1259384; calls by dose curve)
In short: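 Counter screen in untransfected Hek293: compounds (15-point titration, triplicate) plus phosphodiesterase inhibitor Ro20-1724 added after 18 h plating; 30 min RT. Intracellular cAMP via competitive d2/cryptate immunoassay, 1 h incubation.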

[17] = target: Estrogen receptor (Homo sapiens) (UniProt P03372); assay: qHTS assay to identify small molecule antagonists of the estrogen receptor alpha (ER-alpha) signaling pathway using the BG1 cell line in the presence of 0.1 nM 17-beta-estradiol (AID 1259244); further: nearly all actives have a fitted effect of over 50% in size
Chain of Estrogen receptor (Homo sapiens) (P03372 whole entry, looked up): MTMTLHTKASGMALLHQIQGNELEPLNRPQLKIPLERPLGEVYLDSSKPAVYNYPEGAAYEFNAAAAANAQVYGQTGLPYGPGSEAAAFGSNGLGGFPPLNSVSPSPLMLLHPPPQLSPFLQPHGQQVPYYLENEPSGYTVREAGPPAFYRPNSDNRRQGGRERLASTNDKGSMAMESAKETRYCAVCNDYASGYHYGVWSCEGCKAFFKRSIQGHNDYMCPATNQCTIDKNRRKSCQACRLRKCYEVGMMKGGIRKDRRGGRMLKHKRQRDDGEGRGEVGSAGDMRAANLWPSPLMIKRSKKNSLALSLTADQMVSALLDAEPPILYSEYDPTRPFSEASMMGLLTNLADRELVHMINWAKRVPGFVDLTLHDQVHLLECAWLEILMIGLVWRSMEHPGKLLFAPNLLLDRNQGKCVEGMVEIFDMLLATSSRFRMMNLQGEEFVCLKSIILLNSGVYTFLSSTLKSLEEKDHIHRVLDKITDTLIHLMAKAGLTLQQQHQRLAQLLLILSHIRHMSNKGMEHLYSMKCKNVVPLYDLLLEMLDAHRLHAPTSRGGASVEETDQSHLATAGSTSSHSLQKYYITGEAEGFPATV
In short: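 VM7Luc4E2 cells (endogenous full-length ER-alpha, 4×ERE-luciferase), kept 5 days in phenol red-free, charcoal-stripped FBS medium; 4,000 cells/well. Compounds added with 0.1 nM (final) 17beta-estradiol, 22 hr at 37C; luminescence read with ONE-Glo after 30 min.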

[18] = target: Estrogen receptor (Homo sapiens) (UniProt P03372); assay: qHTS assay to identify small molecule agonists of the estrogen receptor alpha (ER-alpha) signaling pathway in the presence of an antagonist (AID 1259383; calls by dose curve; further: top concentration of the series differs between compounds; nearly all actives have a fitted effect of over 15% in size)
In short: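 VM7Luc4E2 cells express endogenous full-length ER-alpha with an ERE-luciferase reporter and were hormone-deprived for 5 days. Compounds at 15 concentrations were added with 10.0nM ICI-182,780 for 22hr at 37C. Luminescence was read with ONE-Glo.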

[19] = target: Thyrotropin receptor (Homo sapiens) (UniProt P16473); assay: qHTS assay to identify small molecule antagonists of the thyroid stimulating hormone receptor (TSHR) signaling pathway (AID 1259385; calls by dose curve; further: nearly all actives have a fitted effect of over 20% in size)
Chain of Thyrotropin receptor (Homo sapiens) (P16473 whole entry, looked up): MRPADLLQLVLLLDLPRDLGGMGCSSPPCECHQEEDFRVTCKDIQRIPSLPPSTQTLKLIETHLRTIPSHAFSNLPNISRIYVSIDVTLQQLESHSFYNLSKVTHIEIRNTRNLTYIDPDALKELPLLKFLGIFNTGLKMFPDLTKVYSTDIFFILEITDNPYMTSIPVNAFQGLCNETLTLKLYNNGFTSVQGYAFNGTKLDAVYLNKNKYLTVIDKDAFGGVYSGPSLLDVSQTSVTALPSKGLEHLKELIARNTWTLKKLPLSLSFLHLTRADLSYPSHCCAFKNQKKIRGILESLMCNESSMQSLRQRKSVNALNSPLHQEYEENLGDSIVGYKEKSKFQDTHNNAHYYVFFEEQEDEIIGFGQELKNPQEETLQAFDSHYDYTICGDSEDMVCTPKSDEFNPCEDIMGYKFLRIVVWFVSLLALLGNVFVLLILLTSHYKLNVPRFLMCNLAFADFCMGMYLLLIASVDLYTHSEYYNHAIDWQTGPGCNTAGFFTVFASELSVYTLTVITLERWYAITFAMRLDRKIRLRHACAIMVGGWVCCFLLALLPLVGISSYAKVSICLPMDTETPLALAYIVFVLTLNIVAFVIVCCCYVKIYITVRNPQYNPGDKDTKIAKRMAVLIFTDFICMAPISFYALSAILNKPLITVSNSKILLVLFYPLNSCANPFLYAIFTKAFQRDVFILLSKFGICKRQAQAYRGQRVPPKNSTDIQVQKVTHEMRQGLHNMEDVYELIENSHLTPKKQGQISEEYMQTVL
In short: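 Antagonist mode: compound-treated TSHR-expressing HEK293 cells were stimulated with 1.5 ng/mL TSH (final) in presence of Ro20-1724 for 30 min at RT. HTRF cAMP detection after 1 h; each compound tested at 15 concentrations, triplicate.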

Measured: Potency

Cc1cc(CCCOc2c(C)cc(-c3noc(C(F)(F)F)n3)cc2C)on1
inactive: [1] | [2] | [4] | [5] | [6] | [7] | [8] | [9] | [10] | [11] | [12] | [13] | [14] | [15] | [16]
active: [3] 26.6 µM

BrC(Br)C(Br)Br
inactive: [1] | [2] | [3] | [17] | [4] | [5] | [6] | [7] | [8] | [9] | [12] | [13] | [14] | [15] | [18] | [16] | [19]

Nc1ccc(NC(=O)c2ccc(N)cc2)cc1
inactive: [1] | [2] | [3] | [17] | [5] | [6] | [7] | [8] | [9] | [14]
active: [4] 27.3 µM | [13] 54.5 µM

CCC(CO)(CO)CO
inactive: [1] | [2] | [3] | [17] | [4] | [5] | [6] | [7] | [8] | [9] | [10] | [11] | [12] | [13] | [14] | [15] | [18] | [16] | [19]
